In the supplement of paper PMC3334620:
The full ranking holds about 33,000 sequences; the median of “E-score (-0.5 to 0.5)” is about -0.012, and the highest 2% start at about 0.29. What follows is part of a selection rich in the highest values, with near analogues and random picks from the rest.

target: T1, Ybr033w (UniProt P38073); assay: PBM E-score (8-mer binding enrichment) (E-score (-0.5 to 0.5)); higher = stronger / more preferred TF binding; settings: protein concentration: 200 nM; construct: GST-full length
T1 sequence: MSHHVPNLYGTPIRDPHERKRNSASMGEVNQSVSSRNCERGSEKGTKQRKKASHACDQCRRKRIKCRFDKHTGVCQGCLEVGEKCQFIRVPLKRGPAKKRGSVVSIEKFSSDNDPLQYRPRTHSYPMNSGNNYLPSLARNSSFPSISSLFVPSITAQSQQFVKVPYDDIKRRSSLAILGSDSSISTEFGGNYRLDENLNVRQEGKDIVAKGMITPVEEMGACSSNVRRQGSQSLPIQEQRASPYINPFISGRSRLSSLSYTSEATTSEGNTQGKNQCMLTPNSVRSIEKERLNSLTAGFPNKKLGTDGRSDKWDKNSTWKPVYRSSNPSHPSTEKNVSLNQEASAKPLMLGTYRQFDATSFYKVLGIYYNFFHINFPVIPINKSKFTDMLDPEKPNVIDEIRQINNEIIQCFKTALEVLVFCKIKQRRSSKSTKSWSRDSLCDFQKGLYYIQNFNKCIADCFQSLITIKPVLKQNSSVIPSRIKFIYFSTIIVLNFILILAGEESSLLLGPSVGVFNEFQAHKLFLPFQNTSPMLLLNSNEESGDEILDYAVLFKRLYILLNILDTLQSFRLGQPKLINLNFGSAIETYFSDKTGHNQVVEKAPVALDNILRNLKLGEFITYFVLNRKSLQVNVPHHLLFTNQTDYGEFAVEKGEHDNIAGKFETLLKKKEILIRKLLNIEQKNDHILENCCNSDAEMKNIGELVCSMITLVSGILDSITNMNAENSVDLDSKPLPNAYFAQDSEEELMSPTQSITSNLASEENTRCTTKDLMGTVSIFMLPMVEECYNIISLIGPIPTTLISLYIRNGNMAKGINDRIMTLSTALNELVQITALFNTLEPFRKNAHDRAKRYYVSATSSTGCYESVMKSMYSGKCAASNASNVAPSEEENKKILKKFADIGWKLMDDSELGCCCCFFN
Method in brief: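 Masliner-normalised scans of fluorescent anti-GST signal were the basis for scoring. That signal came from GST-tagged yeast transcription factors applied at about 100-200 nM to double-stranded universal all-10-mer Agilent arrays on fresh or once-stripped slides. Each ungapped eight-base word, pooled with its reverse complement, received an E-score from the Universal PBM Analysis Suite.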

Sequence | PBM E-score
AAATGATA | 0.345
AAGCAAAA | 0.13
TAAGCAAA | 0.179
GCGGAAAC | -0.191
AAATTACT | 0.333
AACCAGCC | -0.0273
ATATTATA | 0.227
AACATAAA | 0.11
CTTCCATC | -0.00237
CAAATTTA | 0.237
CGGAAAGA | -0.0353
GACATTTA | -0.045
CAAGTCGA | -0.0109
AGGATTCA | 0.114
GGAATAAC | 0.453
ATTAACCG | 0.295
ATGATTTA | 0.253
CAACAATC | 0.256
CGTACTGC | -0.151
AGGAAGAT | 0.323
CCGGATAG | 0.0368
ACAATTAA | 0.302
ATATTTAA | 0.372
GAAATATA | 0.327
CGTTCTTC | 0.0897
CCACTTAC | 0.0573

Sequence | PBM E-score
ACTTTAAT | 0.114
AACTATAT | 0.335
ATTAAACA | 0.312
GTTAAGTA | 0.113
CGTAATTA | 0.29
TCCACACA | 0.111
ATCGAAAT | 0.119
TACTGCCA | 0.038
CAATGACG | -0.158
CTACTGGC | -0.052
TGGCCTAA | -0.088
CCGCGAGC | -0.194
GGCTGTAA | -0.0501
CAGAGTAA | -0.0159
ACAATAAT | 0.341
TAGGAAAA | 0.229
AACAGTAA | 0.173
GGCTCTAC | -0.185
CGGCCATA | -0.17
CAAGAACA | 0.0281
CTTCATCC | -0.0751
AGTATTCC | 0.161
CCTTGCTA | 0.00278
CACTTTAG | 0.112
AACTCAAT | 0.0866
GCATAATA | 0.198

Sequence | PBM E-score
ATAGTAAT | 0.346
ACAATAAA | 0.14
AATATTAA | 0.349
AGGAACAG | -0.0964
AAGGATTG | 0.126
CTGGAACA | 0.31
AGATTATG | 0.148
ATCCGGAA | 0.403
TCCCACGA | 0.0793
GTAAACAA | 0.298
ACCAGCAC | -0.0392
AAGTTGAG | 0.0874
GGGATTAA | 0.411
AAAAATTA | 0.302
ACCATCAT | 0.0599
ATTTCTTA | 0.195
ACTGAACC | 0.00627
AGTTTTTA | 0.181
CTTTTACC | 0.101
ATTAACCA | 0.0788
AGACTTTG | -0.0453
ATAGCCAT | 0.0973
GCTATATA | 0.194
TTCAAAAA | 0.239
AATAGGAT | 0.295
AACTACCC | 0.0868

Sequence | PBM E-score
ATCTTGAA | 0.187
CGAGAGCA | -0.0204
CACCGACG | -0.0189
AATTACGA | 0.277
AATAACAC | 0.222
CATATTCA | 0.0595
CCAAAATA | 0.182
CGATACAA | 0.165
TAGCAATA | 0.16
AGACAAAT | 0.129
AAATATTC | 0.37
CTAAAAAA | 0.267
ATATATAA | 0.332
CGCAGGGA | -0.202
CATTAATG | 0.23
TGGAAGAA | 0.347
AGCGTTGC | -0.0711
ACAAAAGT | 0.0857
AGTAGTTC | 0.307
AACAAAAA | 0.212
ATCTACCC | 0.0482
ACCAGTAT | -0.104
ATTAATCA | 0.26
AAACAATA | 0.196
AATTCCGA | 0.296
AATTATTG | 0.274

Sequence | PBM E-score
CAGGCATC | 0.00941
CAGTGAAA | 0.126
TAATAGAA | 0.198
TGGATTAA | 0.38
AATTACAA | 0.107
TACTACCA | 0.106
CCGAATAA | 0.293
AAACGGAC | -0.102
AATATTCT | 0.248
AGCCTCCC | -0.254
ATTTCCCC | -0.0347
AGCGCATC | 0.0587
GTAATCTA | 0.207
AAGGTTTG | 0.227
GATAAAGC | 0.159
GTATTAAC | 0.0593
ACTACTAC | 0.153
ATATCTTA | 0.281
ACAATACT | 0.219
CCTATTTC | 0.124
AATCTACG | -0.0149
TCATTAAA | 0.319
CTGTCTCC | 0.00722
AAAGTTGC | 0.0307
GCGCGATA | 0.181
CTGCTAAG | -0.132

Sequence | PBM E-score
CTTATCCA | 0.0666
AATAAAAA | 0.252
AATCACCG | -0.0481
GAAGCTGA | 0.135
CATATTTC | 0.213
GAAGATAA | 0.319
AGCTGAAT | 0.135
AGGACAAA | 0.17
GGAAAACC | -0.11
TAAAATAA | 0.261
ACGGAATA | 0.351
ATGGAACA | 0.182
GCTAGGCA | -0.146
ATCGTTTC | 0.184
AAACGCGA | 0.0304
AATAACCC | 0.203
ATTATCGG | 0.0549
CTTATTAA | 0.17
ATATTTTA | 0.3
AATAATGA | 0.247
ATAATTGG | 0.157
ACTATTAC | 0.134
AAGAGTAT | 0.00192
CTAAATTA | 0.173
CTTCTCCA | -0.214
AATCTTTC | 0.00719

Sequence | PBM E-score
CTCGTCTA | -0.0771
TACCTTGA | 0.0473
ATTTAGTC | 0.0709
AAAAAACA | 0.242
AAATTATG | 0.227
ATAATGGG | 0.152
AATGTGAA | 0.313
ACATACAT | 0.226
CATGATTC | -0.131
AGGAAGAG | -0.0292
CAGGTCGA | 0.141
CATCAAAA | 0.108
AATATGAC | 0.109
AAAATACT | 0.301
GGGGCTCA | -0.219
AACATCAA | 0.319
CCGTTGCG | -0.192
TAATATAA | 0.379
ATTCATCA | 0.171
AGAATATA | 0.134
